Experimental findings from PubChem BioAssay AID720579 (National Center for Advancing Translational Sciences (NCATS), 2013) are described below.

Where “and” joins values, the source holds several entries; their conditions need not be identical. Equal values may be shown once. In all, about 310,000 compounds went through this assay and about 1,900 (0.61%) were called active. Another 8% or so got no clear call; they are omitted. Calls come from the whole dose curve; tested in A549 cells. For the sample, actives were picked, then their nearest neighbours and some compounds at random. The source holds several records for some structures; these can differ, active in one and inactive in another.
% is set by controls: 0 for no effect and ±100 for the full control effect; potency is the fitted concentration of half-maximal effect.

A short description of this test: qHTS for Stage-Specific Inhibitors of Vaccinia Orthopoxvirus: mCherry Reporter Primary qHTS. Note: nearly all actives have a fitted effect of over 35% in size. Particulars: Vaccinia virus mCherry reporter infection, fluorescence; series mostly up to 36.5 µM; activity change, negative = inhibition: at the top concentration.
In the case of `C=C1C([C@@]2(C)C(OC(C)=O)CC(=O)O[C@@](C)(COC(C)=O)C2CC(=O)OC)C(OC=O)C(OC(=O)C(O)C(C)CC)[C@]2(C)C(c3ccoc3)CC(=O)C12O` (stereo partly specified), the Potency was 2 µM (active). As to `O=C(NC1=CC(=O)c2ccccc2C1=O)c1ccccc1`, the Potency is 7.94 µM (active). For `CC1=C(C(=O)N2CCOCC2)CC(CC(=O)NCC2CCCCC2)C(=O)N1Cc1ccc(F)cc1` (stereo unspecified), the “activity change, negative = inhibition” value is -20.7% (inactive). As for `CCCCCCN1CCN(C2CN(Cc3cn(CCCCCC)nn3)S(=O)(=O)C2)CC1` (stereo unspecified), the “activity change, negative = inhibition” value was -6.2% (inactive). As to `O=C(CSc1nnc(CNC(=O)c2ccc(F)cc2)o1)Nc1ccc2c(c1)OCO2`, the “activity change, negative = inhibition” value is -8.65% (inactive). `CC(=O)Nc1cccc(-c2cc(NC(C)=O)c3ncc(-c4ccccc4)n3c2)c1`: the “activity change, negative = inhibition” value is 12% (inactive). In the case of `COc1ccc2[nH]c3c(c2c1)CCN[C@H]3C`, the “activity change, negative = inhibition” value was -21% (inactive). For `CC(=O)N1Cc2cc(C(=O)NCc3cccc(F)c3)nc(-c3cccc(C4=CCCCC4)c3)c2[C@H]1CCO`, the “activity change, negative = inhibition” value is 19.3% (inactive). For the compound `COc1cccc(CNc2nc(NCc3cccs3)nc3ccsc23)c1`, the “activity change, negative = inhibition” value was -24.8% (inactive). With `Cc1cc(Br)cn2c(Cc3ccsc3)c(-c3ccc(C#N)cc3)nc12`, the call was inactive. Turning to `CC1CCN(C2=NC(=O)/C(=C/c3ccc(O)cc3)S2)CC1`, the “activity change, negative = inhibition” value is -10.7% (inactive).

As for `O=C(NCCOc1ccccc1)c1ccccc1F`, the “activity change, negative = inhibition” value is -10.6% (inactive). With `OC[C@@H]1CN(Cc2ccncc2)C[C@H](n2cnc3c(N4CCN(c5ccccc5)CC4)ncnc32)O1`, the Potency is 11.2 µM (active). Take `CC(C)=C(NC(=O)c1ccccc1)C(=O)N/N=C(\C)c1ccccc1O`: the “activity change, negative = inhibition” value is -21.4% (inactive). As for `Cc1cc(-c2ccc(C)c(S(=O)(=O)N3c4ccccc4CC3C)c2)on1` (stereo unspecified), the “activity change, negative = inhibition” value is -11% (inactive). In the case of `CN(C(=O)c1cccc(NC(=O)Cc2ccc(NC(=O)C3CCN(C(=O)C4CCCCC4)CC3)cc2)c1)C1CCC1`, the “activity change, negative = inhibition” value is 0.303% (inactive). For `O=C(Nc1ccccn1)C1CCN(S(=O)(=O)c2ccccc2)CC1`, the “activity change, negative = inhibition” value was 14.8% (inactive). With `CCCCN(C=O)c1c(CC)nc2c(OCCC3CCCCC3)cccn12`, the outcome was inactive. `CC(C)OC(=O)c1ccc(NCc2cc(O)ccc2O)cc1Cl`: the Potency was 4.47 µM (active). As to `NC(=S)N/N=C/c1coc2cc(Cl)ccc2c1=O`, the “activity change, negative = inhibition” value was -7.3% (inactive). For the compound `CC(=O)c1ccc(-c2cnc3c(NC=O)cc(-c4cccc(NS(C)(=O)=O)c4)cn23)cc1`, the Potency is 11.2 µM (active).

For the compound `O=C(CCCN1C(=O)/C(=C/c2ccco2)SC1=S)Nc1ccccc1`, the compound was called inactive. Turning to `O=C(CCCN1C(=O)C(c2ccccc2)Oc2cccnc21)Nc1ccccc1Br` (stereo unspecified), the compound was classed as inactive.

Regarding `COc1ccc(-c2ccc(C(=O)NCCN3CCOCC3)c3occc23)c(C)c1`, the “activity change, negative = inhibition” value is -6.53% (inactive). Consider `O=C(CCCCCNC(=O)c1ccccc1)N/N=C/c1ccccc1`, for which the “activity change, negative = inhibition” value was -8.18% (inactive).

Consider `Cc1cc2ccccn2c1C(C[N+](=O)[O-])c1c(F)cccc1Cl` (stereo unspecified), for which the Potency is 10 µM (active). Take `CCOC(=O)c1cc2cc(OC)ccc2n1C1CCN(C)CC1`: the “activity change, negative = inhibition” value is -10.5% (inactive). Same read-out and setting: as for `O=C(Nc1ccccc1Cl)O/N=C(/c1ccccc1)c1ccccn1`, the figure is -20.6% (inactive).

Regarding `Cc1ccccc1NC(=O)Cc1nc(COC(=O)C(C)(C)Oc2ccc(Cl)cc2)cs1`, the “activity change, negative = inhibition” value is -3.94% (inactive). Consider `Cn1nccc1CNC(=O)c1ccnn1C`, for which the compound was classed as inactive. Consider `COc1ccc(NC(=O)CN2C(=O)NC(C)(c3ccccc3)C2=O)cn1` (stereo unspecified), for which the “activity change, negative = inhibition” value was -11.4% (inactive). Turning to `CC(C)Sc1nc(N)nc2c1ncn2C1OC(CO)C(O)C1O` (stereo unspecified), the compound was classed as inactive. Turning to `O=[N+]([O-])c1ccc(/C=C/c2ccc3cccnc3c2)cc1`, the “activity change, negative = inhibition” value is 36.9% (inactive). With `Cc1cc(C)nc(N/N=C/c2c(CO)cnc(C)c2O)n1`, the Potency is 12.6 µM (active). For `CCOC(=O)[C@]12CCCC=C1N(CCC1=CCCCC1)C(=O)[C@H](CC(=O)N1CCSCC1)C2`, the “activity change, negative = inhibition” value is -9.06% (inactive).

In the case of `C/C(=N\NC(=O)Cc1ccc(F)cc1)c1ccc(F)cc1`, the “activity change, negative = inhibition” value was -19.4% (inactive).

Consider `CCN(CC)S(=O)(=O)c1ccc(N2CCCC2)c(NC(=O)c2ccc([N+](=O)[O-])o2)c1`, for which the Potency is 14.1 µM (active). For the compound `COc1ccccc1Cc1c(-c2ccc(Cl)cc2)nc2ccc(Cl)cn12`, the “activity change, negative = inhibition” value is -16.7% (inactive). Take `CCOc1ccc(S(=O)(=O)Nc2ccc(OC)nc2)cc1`: the “activity change, negative = inhibition” value is -23.6% (inactive).

With `COC(=O)[C@]12CCCCC=C1N(Cc1ccc3c(c1)OCO3)C(=O)[C@H](CC(=O)NCc1cccs1)C2`, the “activity change, negative = inhibition” value is -23.1% (inactive). The same measure, in the same setting: as for `CCc1cccc(NC(=O)c2cc(-c3ccccc3)n[nH]2)c1`, the figure is -7.89% (inactive); as for `O=C(NC(c1ccc(Cl)cc1)c1cnccn1)C1CCN(Cc2ccc(Cl)cc2)CC1` (stereo unspecified), -18.8% (inactive). As to `CN(C)S(=O)(=O)c1cccc(NC(=O)Cc2ccsc2)c1`, the Potency is 12.6 µM (active).

Take `CN(C)C(=O)CCc1ccc2c3c([nH]c2c1)[C@]1(CCC2CCCC2)[C@@H](C(=O)N2CCOCC2)C[C@H](CC(=O)NCc2ccco2)C(=O)N1CC3`: the compound was called inactive.

For the compound `Cc1ccc(-c2nnc(SCc3ccccc3C)o2)cc1`, the “activity change, negative = inhibition” value was 2.67% (inactive).

Turning to `c1ccc2c(c1)[I+]c1ccccc1-2`, the Potency entry is “inactive and 12.6 µM (active)”. Take `CCOC(=O)c1ccn(S(=O)(=O)c2ccc(C)cc2)c1-c1ccccc1`: the “activity change, negative = inhibition” value is 6.9% (inactive). In the case of `CCC(C)N1C(=O)S/C(=C/c2ccc(Sc3nc4ccccc4[nH]3)o2)C1=O` (stereo unspecified), the Potency is 12.6 µM (active). As to `COc1cc(C)c(CN2CCN(C(=O)CCC(=O)c3ccc(C)s3)CC2)cc1OC`, the “activity change, negative = inhibition” value is -4.2% (inactive). As for `CN1CCc2cc3c(cc2[C@H]1[C@@H]1OC(=O)c2c1ccc1c2OCO1)OCO3`, the “activity change, negative = inhibition” value was -6.18% (inactive). `Cc1cc(C)c2c(=O)n3c(nc2c1)C(CC(C)C)NC(=O)c1cc2ccccc2cc1-3` (stereo unspecified): the Potency was 10 µM (active).
